The source of these data is paper PMC4336329 (PLoS ONE, 2015).

Molecules are shown by their SMILES. The campaign covered roughly 310,000 compounds. About 14,000 (4.5%) showed an effect of 50% or more. Effects have a minus sign here. For the sample, strong results were picked, then their nearest neighbours and some compounds at random.
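Note: peak tail current of the secondary pulse compared with the same well before compound.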

Sequence of human ether-à-go-go-related gene (hERG) potassium channel (Q12809 whole entry, looked up): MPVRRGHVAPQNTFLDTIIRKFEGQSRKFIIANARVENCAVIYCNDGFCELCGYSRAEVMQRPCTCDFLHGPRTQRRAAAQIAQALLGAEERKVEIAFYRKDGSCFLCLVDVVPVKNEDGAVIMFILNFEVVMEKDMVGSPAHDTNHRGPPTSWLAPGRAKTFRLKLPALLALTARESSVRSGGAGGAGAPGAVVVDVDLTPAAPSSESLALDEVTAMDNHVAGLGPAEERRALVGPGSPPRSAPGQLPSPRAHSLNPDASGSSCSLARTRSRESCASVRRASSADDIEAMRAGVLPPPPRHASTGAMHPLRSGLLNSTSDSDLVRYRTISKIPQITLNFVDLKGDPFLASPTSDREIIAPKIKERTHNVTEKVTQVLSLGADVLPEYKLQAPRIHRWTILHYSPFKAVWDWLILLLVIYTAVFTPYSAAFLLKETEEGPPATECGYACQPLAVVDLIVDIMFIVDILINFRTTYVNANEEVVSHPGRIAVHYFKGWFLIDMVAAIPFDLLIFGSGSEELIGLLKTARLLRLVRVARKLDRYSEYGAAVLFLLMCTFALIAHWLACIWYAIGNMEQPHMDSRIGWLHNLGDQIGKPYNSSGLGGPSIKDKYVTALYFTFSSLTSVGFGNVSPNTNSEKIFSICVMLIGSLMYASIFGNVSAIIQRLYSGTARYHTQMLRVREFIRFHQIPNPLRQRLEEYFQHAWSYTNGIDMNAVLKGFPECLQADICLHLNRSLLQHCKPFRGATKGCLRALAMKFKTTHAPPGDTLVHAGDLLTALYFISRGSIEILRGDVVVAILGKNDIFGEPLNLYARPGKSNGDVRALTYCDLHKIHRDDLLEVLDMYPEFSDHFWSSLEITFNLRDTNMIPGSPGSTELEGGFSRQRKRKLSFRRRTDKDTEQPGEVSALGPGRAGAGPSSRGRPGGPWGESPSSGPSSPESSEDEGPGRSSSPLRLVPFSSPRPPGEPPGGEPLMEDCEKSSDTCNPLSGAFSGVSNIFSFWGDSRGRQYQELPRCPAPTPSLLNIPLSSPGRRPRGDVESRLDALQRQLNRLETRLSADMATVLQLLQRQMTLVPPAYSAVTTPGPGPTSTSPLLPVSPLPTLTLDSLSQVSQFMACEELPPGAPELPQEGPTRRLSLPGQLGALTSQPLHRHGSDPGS

This assay addresses human ether-à-go-go-related gene (hERG) potassium channel (human, UniProt Q12809). Nature of the assay: primary screen, population patch clamp on CHO cells stably expressing hERG; higher = less effect of the substance.
`COC(=O)c1ccc(C(=O)NC2CC(C)(C)Cc3c2cnn3-c2ccc(F)cc2)nc1` (centres unmarked): the “hERG current change (%, negative = inhibition) at 10uM” value was -23.4%.
Regarding `CC(=O)c1cccc(NC(=S)N2CCCC2)c1`, the “hERG current change (%, negative = inhibition) at 10uM” value is given as 9.57%.
For `COC(=O)c1ccc([C@H]2CC(=O)O2)cc1`, the “hERG current change (%, negative = inhibition) at 10uM” value is 1.35%.
For `CCCCN(CCCC)CC(O)CN(c1cc([N+](=O)[O-])ccc1OC)S(=O)(=O)c1ccccc1` (centres unmarked) the value was -67%; for `CCCc1cc(=O)n2[nH]c(-c3ccc(C)cc3)cc2n1`, -0.208%.
Consider `CCN(C(=O)COC(=O)c1c(C)nsc1NC)c1ccccc1`, for which the “hERG current change (%, negative = inhibition) at 10uM” value was -11.9%.
For the compound `CSc1ccc(CN2CCCC(N3CCN(c4ccccc4)CC3)C2)cc1` (centres unmarked), the “hERG current change (%, negative = inhibition) at 10uM” value was -64.2%.
In the case of `CC(=O)c1c(C)[nH]c(C(=O)COC(=O)CN(C)S(=O)(=O)c2ccc(Cl)cc2)c1C` it was -57.8%; in that of `COc1ccccc1NC(=O)Nc1ccccc1C#N`, 15.6%.
Take `CC(=O)c1ccc(N2CCN(C(=S)NCCCN(C)C)CC2)cc1`: the “hERG current change (%, negative = inhibition) at 10uM” value came out at 2.47%.
For `C=CCSc1nnc(C)c(/C=C/Nc2ccc(Cl)cc2)n1` the value was -9.44%; for `CSc1ccccc1NC(=O)CN(C)C(=O)c1ccc2c(c1)OCCO2`, 5.66%.
In the case of `CCN1C(=O)c2cccc3c(S(=O)(=O)N4CCC(C)CC4)ccc1c23` it was -16.8%; in that of `O=c1c2[nH]c3ccc(F)cc3c2ncn1CC1CCCO1` (centres unmarked), -16%; in that of `Cc1nnc(SCC(=O)Nc2ccc(N3CCOCC3)cc2)n1-c1ccccc1`, -14.5%.
`O=C(Nc1ccccc1F)C1CCCN(S(=O)(=O)c2ccccc2)C1` (centres unmarked): the “hERG current change (%, negative = inhibition) at 10uM” value was -10.3%.
In the case of `O=C(NCc1ccc(Cl)cc1)C1C2C=CC3(CN(Cc4cccnc4)C(=O)C13)O2` (centres unmarked) it was -7.1%.
In the case of `c1ccc2c(NCCCN3CCOCC3)c3ccccc3nc2c1` it was -66.6%; in that of `CCN1CCN(Cc2ccc(NC(=O)c3cc(NC(=O)c4cc(C)on4)cc(OC)c3)cc2C(F)(F)F)CC1.O=C(O)C(F)(F)F`, -28.7%.
`COc1ccc2c(c1)c(C(=O)O)c(C)n2C(C)C`: the “hERG current change (%, negative = inhibition) at 10uM” value is recorded as 13.3%.
In the case of `Cl.O=C(NCCN1CCOCC1)c1cn(-c2ccccc2)nc1-c1cccs1` it was -25.6%; in that of `COc1ccc(-n2c(SCC(=O)Nc3nccs3)nc3c(c2=O)SC(C)C3)cc1` (centres unmarked), -13.5%.
For `Clc1ccc(CSc2cc3c(nn2)-c2ccccc2CC3)cc1` the value was 23%; for `COc1cc2c(c(OC)c1OC)-c1c(cc3c(c1OC)OCO3)C1OC2[C@@H](C)[C@H]1C` (some centres unmarked), -4.76%; for `Cc1nc(NC(=O)CSc2nnc3ccccn23)c(Cl)cc1Cl`, -3.58%.
In the case of `Cc1ccc(S(=O)(=O)N2CCOCC2)cc1C(=O)NCCCn1ccnc1` it was 15.6%; in that of `Cc1ccc(CNCC(O)(c2ccccc2)c2ccccc2)cc1`, -33%; in that of `CCOC(=O)C1(Cc2ccc(Cl)cc2)CCN(C(C)CCn2cccn2)CC1` (centres unmarked), -87.2%.
For `O=C(CN1CCN(Cc2ccc(Cl)cc2)CC1)N/N=C/c1ccncc1`, the “hERG current change (%, negative = inhibition) at 10uM” value was -80.1%.
For `O=P(Nc1c(Cl)cccc1Cl)(c1ccccc1)c1nc2c(s1)CCCC2` (centres unmarked) the value was 10%; for `Cc1ccc(C(=O)c2ccc(C(F)(F)F)cc2)cc1`, 7.79%; for `CC(C)CCN(CCC(C)C)CC(O)Cn1c2ccccc2c(=O)c2ccccc21` (centres unmarked), -22%.
With `Cc1oc(C(C)(C)C)cc1C(=O)N1CCN(c2ccc(C(F)(F)F)cn2)CC1`, the “hERG current change (%, negative = inhibition) at 10uM” value is -5.33%.
As to `CC(NC(=O)/C=C/c1cnc2ccccc2n1)C12CC3CC(CC(C3)C1)C2` (centres unmarked), the “hERG current change (%, negative = inhibition) at 10uM” value is -10.1%.
With `CC(C)(C)C(=O)c1cn(Cc2ccccc2)c2ccccc12`, the “hERG current change (%, negative = inhibition) at 10uM” value is listed as -4.12%.
In the case of `CCCc1[nH]n(-c2ccc([N+](=O)[O-])cc2)c(=O)c1C=NCCc1c[nH]c2ccccc12` it was 8.42%.
For `Cc1cccc(-c2cc3nc(C)cc(NCCCn4ccnc4)n3n2)c1`, the “hERG current change (%, negative = inhibition) at 10uM” value is -59.3%.
With `CN(CCc1ccccc1)Cc1c[nH]c2ccccc12.O=C(O)C(=O)O`, the “hERG current change (%, negative = inhibition) at 10uM” value was -56.7%.
For the compound `CCCC(=O)N1CCN(c2nc(CC(C)C)c3c(c2C#N)CCC3)CC1`, the “hERG current change (%, negative = inhibition) at 10uM” value is -53%.
In the case of `Cc1ccccc1-n1nc(C)c2c1N=C1C(Cl)=CC(Cl)=CN1C2c1ccc(C(=O)O)cc1` (centres unmarked) it was 11.9%; in that of `COc1cc(NC(=O)c2csc(-c3ccncc3)n2)cc(C(=O)Nc2cccc(C(F)(F)F)c2)c1`, -48.7%; in that of `OC(CN1CCN(c2ccccc2Cl)CC1)c1ccccc1` (centres unmarked), -42.3%.
For `COc1ccc(S(=O)(=O)N2CCC(C(=O)NCc3cccc(OC)c3)CC2)cc1`, the “hERG current change (%, negative = inhibition) at 10uM” value is reported as -17.4%.
On to `COc1ccc(OCC(O)Cn2c(Nc3ccccc3)nc3c2c(=O)n(C)c(=O)n3C)cc1` (centres unmarked), for which the “hERG current change (%, negative = inhibition) at 10uM” value was 2.94%.
As to `CN1CCN(C2=C(NS(=O)(=O)c3ccccc3)C(=O)c3ccccc3C2=O)CC1`, the “hERG current change (%, negative = inhibition) at 10uM” value was 2.75%.
For `CCc1nnc(NC(=O)CSc2nc3c(c(=O)n2C)SC(C)C3)s1` (centres unmarked) the value was -2.54%; for `O=C(COc1ccccc1Cl)Nc1ccc(C(=O)c2ccc(C(=O)O)cc2)cc1`, 11.7%; for `COc1ccc(CCNCC(O)COc2cccc(Br)c2)cc1` (centres unmarked), -50%.
For `CCOC(=O)C(CC)Sc1nnc2cc(C)c3ccccc3n12` (centres unmarked), the “hERG current change (%, negative = inhibition) at 10uM” value is reported as -38%.
In the case of `CS(=O)(=O)n1nc(-c2ccco2)nc1N`, the “hERG current change (%, negative = inhibition) at 10uM” value is listed as 20.3%.
For `CSc1cccc(NC(=S)N(CCCN2CCCC(C)C2)Cc2cccs2)c1` (centres unmarked) the value was -75.6%.
For `CCN(CCCNC(=O)c1[nH]c(C)c(C(C)=O)c1C)c1cccc(C)c1` the value was -18.2%; for `CCn1c(Cc2ccccc2)nnc1SCC(=O)Nc1ccccc1F`, -5.46%.
In the case of `CC1CCN(C(=O)CSc2nc(=O)n3ccccc3n2)CC1` it was 8.67%.
On to `Cc1ccc(NC(=O)COc2cccc(-n3cnnn3)c2)cc1[N+](=O)[O-]`, for which the “hERG current change (%, negative = inhibition) at 10uM” value is given as -0.307%.
For `CC(C)C(NC(=O)CSCc1ccc([N+](=O)[O-])cc1)C(C)C` the value was -40.2%; for `COc1ccccc1CCN1CCCC(CN(C)C(=O)CCC(N)=O)C1` (centres unmarked), 22.5%.
Regarding `O=C(NCC1CCCO1)c1cc(-c2ccc(F)cc2)no1` (centres unmarked), the “hERG current change (%, negative = inhibition) at 10uM” value was found to be 0.634%.
Take `COc1ccc(-n2c(O)c(C(C)=NCCc3c[nH]c4ccccc34)c(=O)[nH]c2=O)cc1`: the “hERG current change (%, negative = inhibition) at 10uM” value is 14.6%.
In the case of `COc1ccc(C2C(C(=O)c3cccs3)=C(O)C(=O)N2c2nnc(C)s2)cc1OC` (centres unmarked) it was 1.32%; in that of `O=C(O)C1C2CCC(C2)C1C(=O)NCc1ccco1` (centres unmarked), -8.3%; in that of `O=C(c1ccc(Cl)cc1)C1CCCN(C(=O)c2csnn2)C1` (centres unmarked), 0.734%.
As for `CCn1c(SCC(=O)NC2CCCc3ccccc32)nnc1-c1cccs1` (centres unmarked), the “hERG current change (%, negative = inhibition) at 10uM” value was -24.6%.
In the case of `CCN1C(=NCCc2cccnc2)N[C@@H](c2ccccc2)C(C(=O)OC)=C1C` it was -51.2%; in that of `Clc1ccc(/C=N/Nc2nn[nH]n2)cc1`, 12.6%; in that of `COc1ccc(CCC(=O)N2CCCC(Nc3ccc(OC)cc3)C2)cc1` (centres unmarked), -6.96%.
Take `O=C(CSc1nc(Nc2ccccc2)nc(N2CCOCC2)n1)NC1CCCCC1`: the “hERG current change (%, negative = inhibition) at 10uM” value is recorded as -3.3%.
For `CCN1CCN(C(CNS(=O)(=O)c2cccs2)c2cccnc2)CC1` (centres unmarked) the value was -61.4%.
Regarding `COc1ccc(OCC(=O)N2CCN(C(=O)Cc3ccccc3)CC2)cc1`, the “hERG current change (%, negative = inhibition) at 10uM” value is -32.5%.
In the case of `COc1ccc(CCNC(C)C(=O)Nc2ccc(S(N)(=O)=O)cc2)cc1` (centres unmarked) it was -9.23%.
Consider `Cc1ccc(S(=O)(=O)NCCC(=O)N2CCN(S(=O)(=O)c3ccccc3)CC2)cc1C`, for which the “hERG current change (%, negative = inhibition) at 10uM” value was -16.6%.
For `CCOc1ccc(NC(=S)NC(C)C(c2ccccc2)N2CCN(C)CC2)cc1` (centres unmarked) the value was -58.5%; for `O=C(CNC(=O)c1ccccc1)OCc1ccc([N+](=O)[O-])cc1`, -33.9%.
As for `CCC(=O)N1N=C(c2cccs2)CC1c1ccc(C)cc1` (centres unmarked), the “hERG current change (%, negative = inhibition) at 10uM” value was determined as 2.52%.
For `CCCCC(=O)N1C/C=C\C(c2ccc(OC)cc2)N(Cc2ccc(F)cc2)C(=O)[C@H]1Cc1ccccc1` (some centres unmarked) the value was 7.51%; for `CCNC(=O)NC1(C(=O)N2CCC(Cc3ccccc3)CC2)CCCCC1`, 21.7%; for `COC(=O)c1ccc(NC(=S)NC2CCCCC2)cc1`, 1.13%.
Take `CC(=O)N1CCN(c2nc3ccc(Br)cc3s2)CC1`: the “hERG current change (%, negative = inhibition) at 10uM” value worked out at -49.4%.
With `COc1ccc(C(=O)NC2CC3CCCC(C2)N3Cc2ccccc2)c(OC)c1` (centres unmarked), the “hERG current change (%, negative = inhibition) at 10uM” value is reported as -26.5%.
In the case of `CN(C)C1(CNC(=O)Nc2ccccc2)CCCCC1` it was -3.27%; in that of `COc1ccc2cc(C3CC(c4ccco4)=NN3S(=O)(=O)c3ccccc3)c(Cl)nc2c1` (centres unmarked), 4.38%; in that of `COc1cccc(CN2CCC(n3nccc3NC(=O)CCOc3ccccc3)CC2)c1O`, -61.5%.
Consider `Cc1nnc(N2CCCC(C(=O)NCc3ccccc3F)C2)c2nn(-c3ccccc3)c(C)c12` (centres unmarked), for which the “hERG current change (%, negative = inhibition) at 10uM” value is given as -51.2%.
In the case of `COc1ccc(C(=O)N/N=C/c2ccc(OC)c(CN3CCCc4ccccc43)c2)cc1`, the “hERG current change (%, negative = inhibition) at 10uM” value was -11.9%.
Regarding `CN1CCN(Cc2c(C(=O)N3CCc4ccccc4C3)nc3ccc(Cl)cn23)CC1`, the “hERG current change (%, negative = inhibition) at 10uM” value is listed as -51.8%.
Regarding `COc1ccc(CC2(CO)CCN(C(C)Cc3ccc(Cl)cc3)CC2)cc1` (centres unmarked), the “hERG current change (%, negative = inhibition) at 10uM” value is given as -80.4%.
With `COc1ccccc1C(=O)N/C(=C\c1ccccc1)C(=O)NCc1ccco1`, the “hERG current change (%, negative = inhibition) at 10uM” value is given as -38.1%.
In the case of `COc1ccc(C(=O)Nc2cccc3ccccc23)cc1` it was 1.02%; in that of `COc1ccc(N2CCN(CC(O)c3c[nH]c4ccc(OC)cc34)CC2C)cc1` (centres unmarked), -68.1%.
In the case of `CC(=O)N1CCOc2ccc(S(=O)(=O)N3CCC(C(=O)NCc4ccc(F)cc4)CC3)cc21` it was 4.09%.
Regarding `COc1cccc(Cl)c1NC(=O)N1CCN(c2cc(C)nc3ccccc23)CC1`, the “hERG current change (%, negative = inhibition) at 10uM” value is listed as -75.3%.
As for `CCN(Cc1ccc(OC)c(F)c1)C(=O)c1oc2ccccc2c1COC`, the “hERG current change (%, negative = inhibition) at 10uM” value is -54.6%.
Regarding `COc1cccc(NC(=O)c2cccnc2)c1`, the “hERG current change (%, negative = inhibition) at 10uM” value was 11.2%.
`Cc1cc(Cl)ccc1NC(=S)NCCc1ccc(S(N)(=O)=O)cc1`: the “hERG current change (%, negative = inhibition) at 10uM” value is listed as -16.1%.
Turning to `COc1ccc(-n2c(=O)c3ccccc3n(CC(=O)c3ccccc3)c2=O)cc1OC`, the “hERG current change (%, negative = inhibition) at 10uM” value is -1.32%.
